In all, about 5,500 compounds went through this assay and about 2,000 (36%) were called active. Another 18% or so got no clear call; they are omitted. No stated cut-off is given here; in the data, active means normalized growth mostly below about 0.91 (no sharp cut-off); inconclusive means no clear call, values can overlap the other calls; inactive means mostly above about 0.92. This is one part of the list.
Test: chemical genetic growth profiling, strain panel (AID 1159580);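 further: tested at 20 µM; growth read once vehicle control cultures reached saturation at 30 °C; 1 = growth at the plate median or of vehicle wells; lower values mean less growth of the strain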
Conditions: S. cerevisiae deletion strains, growth OD

Measured: normalized growth

CCN(CC)CCNC(=O)c1ccc(NC(C)=O)cc1
inactive: locus YAL040C, strain CLN3, hits give low values 0.985 | locus YDR150W, strain NUM1, hits give low values 0.975 | locus YER002W, strain NOP16, hits give low values 0.969 | locus YGR078C, strain PAC10, hits give low values 0.985 | locus YGR229C, strain SMI1, hits give low values 1.01 | locus YHR030C, strain SLT2, hits give low values 0.999 | locus YHR079C, strain IRE1, hits give low values 1.03 | locus YJL095W, strain BCK1, hits give low values 1.02 | locus YJR066W, strain TOR1, hits give low values 0.971 | locus YLR113W, strain HOG1, hits give low values 1.03 | locus YMR307W, strain GAS1, hits give low values 1.01 | locus YNL175C, strain NOP13, hits give low values 0.983 | locus YNL183C, strain NPR1, hits give low values 0.959 | locus YNL197C, strain WHI3, hits give low values 0.984 | locus YNL224C, strain SQS1, hits give low values 1.01 | locus YOR083W, strain WHI5 (second series), hits give low values 0.979 | locus YOR231W, strain MKK1, hits give low values 1.04 | locus YPL256C, strain CLN2, hits give low values 1.08
